In ChEMBL document CHEMBL3988442, “University of Dundee, Small-Polar-MMV Screening Library” (2021) one finds Percent Effect data, which are given here for 20 compounds.

For assay [1], the target named is T1, Aspartate--tRNA(Asp/Asn) ligase (Mycobacterium tuberculosis (strain ATCC 25618 / H37Rv)) (UniProt P9WFW3). Note: in the data most compounds retested in dose-response had high values.
T1 sequence (whole entry): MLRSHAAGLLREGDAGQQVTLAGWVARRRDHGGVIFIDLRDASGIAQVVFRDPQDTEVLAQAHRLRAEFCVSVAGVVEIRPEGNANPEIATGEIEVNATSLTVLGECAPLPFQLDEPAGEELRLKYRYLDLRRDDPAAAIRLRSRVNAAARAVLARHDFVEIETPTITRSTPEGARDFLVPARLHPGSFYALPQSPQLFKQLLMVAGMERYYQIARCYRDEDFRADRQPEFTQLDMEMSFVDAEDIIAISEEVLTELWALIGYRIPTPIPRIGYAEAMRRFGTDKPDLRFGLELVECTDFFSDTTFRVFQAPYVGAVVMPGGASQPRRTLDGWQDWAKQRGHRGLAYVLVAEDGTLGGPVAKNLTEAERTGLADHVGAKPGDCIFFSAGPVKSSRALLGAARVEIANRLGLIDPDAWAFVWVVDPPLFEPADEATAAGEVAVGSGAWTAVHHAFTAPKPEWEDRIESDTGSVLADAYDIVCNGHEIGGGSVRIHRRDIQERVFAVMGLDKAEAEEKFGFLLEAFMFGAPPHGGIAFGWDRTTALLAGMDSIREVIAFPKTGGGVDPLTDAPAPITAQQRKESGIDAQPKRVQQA
Put plainly: Assay for Asp RNA synthetase-1 from Mycobacterium tuberculosis. More on the design: scale not given: direction of the effect not stated beside the values. Format: functional. Conditions: 30 µM.

For assay [2], the target named is Shiga toxin 2 (Escherichia coli O157:H7) (UniProt P09385+P09386). Kind of assay: E. coli 0.157:H7 Shiga Toxin SOP - stx2 screening assay. Conditions: 30 µM. Format: functional. Set-up: scale not given: direction of the effect not stated beside the values.

As for `COCCCNc1nccc(-c2c[nH][nH]c2=O)n1`, the values for the Percent Effect in assay [1] and in assay [2] were 6.51% and -55.9%, respectively.
The like results for `Cc1cnn(CC2CCCCN2C(=O)CN(C)C2CC2)c1` (stereo not given) were, in that order, 2.98% and -50.8%.
The like results for `CC1c2ncc(CN3CCN(C)CC3)n2CCN1CC1CC1` (stereo not given) were, in that order, 0.815% and -23.1%.
On to `CCc1nc(NCCCOC)c2c(n1)c(C)nn2C`, for which the Percent Effect in assay [1] is -8.39%; in assay [2], -21.6%.
On to `Cc1ccc(NC2CCN(C(=O)CC3CCCO3)CC2)nn1` (stereo not given), for which the Percent Effect was -2.07% in assay [1] and 4.7% in assay [2].
On the same counts, the results for `COCC(=O)N1CCC(c2nc3ccc(-c4ccccc4)cn3n2)CC1` are -2.8% and -19.6%.
The like results for `O=C1CC(c2ccco2)c2sc(C(=O)O)c(-c3ccccc3)c2N1` (stereo not given) were, in that order, 7.4% and 19%.
For `Cc1nn(C)c(N(C)C)c1CNC(C)c1cccc(OC(C)C)c1` (stereo not given), the Percent Effect in assay [1] was -3.06%; in assay [2] it was -5.32%.
On the same counts, the results for `C[C@@H]1C[C@@H]2CCN(C(=O)c3cnccn3)C[C@H]2O1` are 0.69% and -15.2%.
Turning to `O=C1NC2(CCN(C(=O)Cc3ccsc3)CC2)CC1c1ccncc1` (stereo not given), the values for the Percent Effect in assay [1] and in assay [2] were 1.5% and -5.98%, respectively.
`O=C(NCc1ccccn1)[C@@H]1COC[C@H]2CN(C3CCOCC3)C[C@H]21`: the Percent Effect is 7.53% in assay [1] and -6.42% in assay [2].
Regarding `Cc1ccc(C(=O)N2CCC3(CC2)NC(=O)CC3c2ccccc2)cn1` (stereo not given), the figures for the Percent Effect in assay [1] and in assay [2] were 3.23% and -13.9%, respectively.
With `O=C(c1ccc[nH]1)N1CCN(CC2CCOc3ccccc3C2)CC1` (stereo not given), the values for the Percent Effect in assay [1] and in assay [2] were 4.96% and -20.9%, respectively.
On the same counts, the results for `CCN1CC2(CC1=O)CN(Cc1cnn(C)c1)CCN(C(C)=O)C2` (stereo not given) are 1.68% and -2.37%.
The like results for `O=C(c1cccc2[nH]ncc12)N1CCCC1c1noc(C2CC2)n1` (stereo not given) were, in that order, -4.54% and 0.232%.
As for `Cn1cc(N2CC3(CCN(S(=O)(=O)C4CC4)C3)CC2=O)cn1` (stereo not given), the Percent Effect in assay [1] is -0.32%; in assay [2], -17.6%.
`Cc1cc(C)n(CC2CCCN2C(=O)c2ccc3[nH]nnc3c2)n1` (stereo not given): the Percent Effect in assay [1] was 3.71%; in assay [2] it was -26.6%.
Turning to `CCCN(CC)C(=O)c1cc2c(c3ccccc3n2C)n1C(=O)N(C)C`, the Percent Effect came to 6.03% in assay [1] and 2.44% in assay [2].
On the same counts, the results for `Cc1cccc(CN2CCC3(CCN(Cc4ccccn4)C3)C2=O)c1` (stereo not given) are 0.956% and -19.6%.
In the case of `NC(=O)C1CCN(C(=O)c2cccc(OCc3cscn3)c2)CC1`, the values for the Percent Effect in assay [1] and in assay [2] were -1.48% and -35.2%, respectively.
